The whole screen tested about 2,400 compounds, of which about 1,400 (58%) were called active.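 Rule for the calls: active = inhibition of 30% or more at any tested dose; inconclusive = primary hits over the limit that were never retested; inactive = the rest.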 So high a share suggests a set chosen from earlier hits. The list shows a part of the results.
experiment: ADP Hunter readout inhibition without MgcRacGAP – biochemical, coupled enzyme counter-screen, artefact control for MgcRacGAP inhibitor project, dose response (AID 624351); details: fluorescence, no MgcRacGAP; series mostly up to 80 µM; inhibition: at the top concentration;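 note: signal is the ADP detection kit reading of free GDP without any GAP enzyme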;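 for inhibition: 0% = median positive control wells and 100% = median negative control wells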

| SMILES | inhibition | IC50 |
| --- | --- | --- |
| O=C(O)c1ccc(S(=O)(=O)c2ccc3c(c2)C(=O)N(NC(=O)c2cccnc2)C3=O)cc1 | 2.35% (inactive) |  |
| O=C(Nc1nc(-c2ccncc2)cs1)C1COc2ccccc2O1 (stereo not drawn) | -0.97% (inactive) |  |
| O=C(c1cccc(F)c1)N1CCN(Cc2cccc(Br)c2)CC1 | 15.5% (inactive) |  |
| COc1cc(/C=C/C(=O)OCC(=O)Nc2ccc3c(c2)OCCO3)ccc1O |  | 29.2 µM (active) |
| COc1ccc(Br)cc1CN1CCN(Cc2c[nH]c3ccccc23)CC1 | 23.5% (inactive) |  |
| CCN(CC)CCNCC(=O)Nc1ccc(Oc2ccccc2)cc1 | 21.4% (inactive) |  |
| COc1cc(/C=N/NC(=O)/C(=C/c2ccccc2)CCO)ccc1O |  | 45.8 µM (active) |
| Cc1ccc(NCCN(C)C)c2c(=O)c3cc(O)ccc3sc12 |  | 46.3 µM (active) |
| COc1ccc2c(c1)-c1nc(/N=C/c3cccc(OC)c3O)sc1CC2 |  | 29.2 µM (active) |
| N#CC1(Nc2ccc3c4c(cccc24)CC3)CCCCC1 |  | 24.3 µM (active) |
| CC(=O)Nc1ccc(OC(=O)c2ccc(Br)c([N+](=O)[O-])c2)cc1 | 9.25% (inactive) |  |
| O=S(=O)(O)c1ccc(O)c2cc(Nc3ccccc3)ccc12 | 17.6% (inactive) |  |
| O=C(c1ccccc1F)N1CCN(Cc2ccc3c(c2)OCO3)CC1 | 15.9% (inactive) |  |
| CCN=C1S/C(=C\c2ccc(O)c(OCC)c2)C(=O)N1CC |  | 39 µM (active) |
| O=C(CCC1CCCC1)N1CCN(C2CCCC2)CC1 | 18.7% (inactive) |  |
| Cn1c(=O)c2c([nH]c(=S)n2CCCc2ccccc2)n(C)c1=O |  | 11.4 µM (active) |
| Clc1cccc(N/N=C/c2ccc(N3CCOCC3)s2)c1 |  | 59.7 µM (active) |
| CN(C)CCNc1ccc(CO)c2sc3ccc(O)cc3c(=O)c12 |  | 35 µM (active) |
| Cc1ccc(Cl)c(OCCCN(C)Cc2ccccc2)c1 | 19.9% (inactive) |  |
| COc1cccc(NC2=C(C#N)C(=O)NC(c3cccc(OC)c3O)S2)c1 (stereo not drawn) | 4.84% (inactive) |  |
| CCOc1cc(/C=N/NC(=O)C(=O)NCc2cccnc2)ccc1O |  | 51.2 µM (active) |
| COc1ccc(CNc2ccc(N3CCN(C(C)=O)CC3)cc2)cc1OC |  | 15.1 µM (active) |
| O=[N+]([O-])c1ccc(N2CCN(c3ccc(O)cc3)CC2)c(Cl)c1 |  | 40.4 µM (active) |

| SMILES | inhibition | IC50 |
| --- | --- | --- |
| Cc1c(O)ccc2c3c(c(=O)oc12)CCCC3 |  | 23.7 µM (active) |
| COc1cc2cc(NC(C)=O)cc(NCc3ccccc3)c2cc1OC |  | 61 µM (active) |
| C/C(CC(=O)Nc1ccc(N(C)C)cc1)=N\NC(=O)c1ccc(F)cc1 |  | 46.5 µM (active) |
| CCc1nc(Nc2ccc(N3CCN(C(C)=O)CC3)cc2)c2oc3ccccc3c2n1 |  | 40.2 µM (active) |
| COc1ccc(N2CCN(C(CNS(=O)(=O)c3ccc4c(c3)OCCO4)c3ccco3)CC2)cc1 (stereo not drawn) | 21.5% (inactive) |  |
| CCOC(=O)N1CCC(N2CCN(S(=O)(=O)c3ccc4ccccc4c3)CC2)CC1 | 11.1% (inactive) |  |
| CCN(CC)c1ccc(C(=C2C=CC(=[N+](CC)CC)C=C2)c2ccccc2)cc1 | 4.2% (inactive) |  |
| CC1CN(CCOCCOc2ccccc2-c2ccccc2)CC(C)O1 (stereo not drawn) | 22% (inactive) |  |
| COc1ccccc1CNCC(=O)N1CC(=O)Nc2ccccc21 | -1.72% (inactive) |  |
| CCOc1cccc(CNc2ccc(O)cc2)c1OCc1ccc(Cl)cc1Cl | -24.7% (inactive) |  |
| O=C(CN1CCCCCC1)NCC1CCCO1 (stereo not drawn) | 18.5% (inactive) |  |
| O=C(CN1CCCCC1)Nc1ccc(N2CCCCCC2)cc1 | 0.64% (inactive) |  |
| CC(C)CC(=O)N1CCN(Cc2cccc([N+](=O)[O-])c2)CC1 | 13.1% (inactive) |  |
| CCOC(=O)c1[nH]c2ccccc2c1NC(=S)Nc1ccccc1 |  | 45.1 µM (active) |
| CS(=O)(=O)C1=NSC2=NC(=O)/C(=C\c3ccc(OC(=O)c4ccco4)c(Br)c3)C(=N)N21 | 5.54% (inactive) |  |
| Nc1ccc2nc(Cc3ccccc3)[nH]c2c1 |  | 72.6 µM (active) |
| COc1ccc(Nc2ccccc2)c(C)c1 |  | 37.4 µM (active) |
| CCCCCCCCCCCCCCCC[n+]1ccccc1 | 4.98% (inactive) |  |
| N#Cc1ccccc1OCCCN1CCC(Cc2ccccc2)CC1 | 15.2% (inactive) |  |
| Oc1ccc(Nc2ncnc3ccccc23)cc1 |  | 15.8 µM (active) |
| CCN1CCCC1CNCC(=O)Nc1ccc(OC(F)(F)F)cc1 (stereo not drawn) | 16.9% (inactive) |  |
| Cc1ccc(OC(=S)Nc2ccc(O)cc2)cc1 |  | 34.5 µM (active) |
| COc1cc(/C=N/NC(=O)Cn2nnc3ccccc32)ccc1O |  | 20.7 µM (active) |

| SMILES | inhibition | IC50 |
| --- | --- | --- |
| CC(C)=NNc1cc([N+](=O)[O-])cc2c1C(=O)N(C)S2=O (stereo not drawn) | 2.89% (inactive) |  |
| Cc1ccc(N2C(N)=C(C#N)C3(C(=O)N(C)c4ccccc43)C3=C2CC(C)(C)CC3=O)cc1Cl (stereo not drawn) | 1.04% (inactive) |  |
| O=C(Cc1cccs1)N/N=C\c1ccc(O)cc1 |  | 42.6 µM (active) |
| CS(=O)(=O)Cc1nc2ccccc2oc1=O |  | 74.1 µM (active) |
| O=C(NN=Cc1ccc(O)cc1)c1ccccc1NS(=O)(=O)c1cccs1 |  | 75.6 µM (active) |
| COCCn1c(=S)[nH]c2sc3c(c2c1=O)CCCC3 |  | 34.3 µM (active) |
| CC(C)[C@H](N[C@@H](C)c1ccccc1)c1c(O)ccc2ccccc12 |  | 17.4 µM (active) |
| CSCCOC(=O)C1=C(C)Nc2ccc(C)cc2S1 |  | 35.6 µM (active) |
| COc1cc(/C=N/NC(=O)CC(=O)NC2CCCCC2)ccc1O |  | 55.1 µM (active) |
| COc1cc(/C=N/N=C2\CC3CCC2(C)C3(C)C)ccc1O (stereo not drawn) |  | 45.7 µM (active) |
| O=C(CCl)NCCN1C(=O)S/C(=C\c2cccnc2)C1=O | -1.45% (inactive) |  |
| S=c1[nH]nc(-c2ccco2)n1/N=C/c1ccc(Cl)cc1 |  | 51.2 µM (active) |
| Cc1cc(C)c(C#N)c(SCS(=O)Cc2ccc(Cl)cc2)n1 (stereo not drawn) | 2.15% (inactive) |  |
| Cc1ccc(S(=O)(=O)N2CCN(C(=O)CN3CCN(c4ccc(O)cc4)CC3)CC2)cc1 |  | 34.6 µM (active) |
| CCCN1C(=O)S/C(=C/c2ccc(N3CCOCC3)o2)C1=O | 28.1% (inactive) |  |
| CCn1c2ccccc2c2cc(N)ccc21 | 7.75% (inactive) |  |
| CCOc1cc(N2CCOCC2)c(OCC)cc1NC(=O)c1ccc(C)s1 |  | 65.1 µM (active) |
| Nc1c(/C=C2/C=CC(=O)C(O)=C2)c(=O)nc2sc(CC(=O)N3CCCC3)nn12 |  | 59.4 µM (active) |
| CN(C)c1ccc(N=Cc2nc(-c3ccccc3)oc2OC(=O)c2ccccc2)cc1 | 12% (inactive) |  |
| CCCCN(CC)CCNC(=O)CCC(=O)Nc1ccc2nc(N3CCN(C)CC3)cc(C)c2c1 | 18.5% (inactive) |  |
| COc1cc(OC)c(C(=O)Nc2ccc(N(C)C)cc2)cc1OC |  | 27.2 µM (active) |
| O=C1NC(=S)NC1=Cc1ccc(O)cc1 |  | 10.2 µM (active) |

Reference: PubChem BioAssay AID624351 (Southern Research Specialized Biocontainment Screening …, 2012)
